Source: PubChem
Only some compounds are listed: those with a hit (about 3.5% of all), similar ones and a draw of the others.
GPR151 ag: activators of human GPR151; Q8TDV0; PathHunter beta-arrestin GPR151 cells, luminescence; activation, % at 11.2 µM; 1% of 650,000 active; in the data active means activation above about 4.9%
Target sequence (Q8TDV0 whole entry, looked up): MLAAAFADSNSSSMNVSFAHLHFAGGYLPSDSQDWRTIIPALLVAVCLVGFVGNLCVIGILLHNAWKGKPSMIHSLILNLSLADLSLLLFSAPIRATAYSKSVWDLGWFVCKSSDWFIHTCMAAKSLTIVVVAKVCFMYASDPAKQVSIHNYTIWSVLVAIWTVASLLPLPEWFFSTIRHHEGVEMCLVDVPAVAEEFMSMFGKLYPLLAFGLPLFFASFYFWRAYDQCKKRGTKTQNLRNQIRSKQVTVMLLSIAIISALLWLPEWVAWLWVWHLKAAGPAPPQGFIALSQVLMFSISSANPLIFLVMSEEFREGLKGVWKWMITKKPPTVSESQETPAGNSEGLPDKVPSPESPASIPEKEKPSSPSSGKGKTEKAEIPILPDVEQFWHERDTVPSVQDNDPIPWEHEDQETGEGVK
FBW7 activator: activators of human E3 ligase FBW7. AlphaScreen FBW7–phospho-cyclin E peptide binding, activator screen. Q969H0. 0.13% of 650,000 active. AID 1259310. normalized activity (activation), % at 26.1 µM; in the data active means normalized activity above about 1.9%;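 further: purified mutant Fbw7 with reduced substrate affinity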
TEAD-YAP block: TEAD-YAP interaction inhibition | 1.4% of 640,000 active | HEK-TIYL cells, TEAD-Gal4/YAP UAS-luciferase luminescence | inhibition, % at 9.12 µM; in the data active means inhibition above about 32%
MITF primary: inhibitors of human MITF | AlphaScreen MITF homodimerization, bead proximity signal | inhibition, % at 2.6 µM | 0.91% of 650,000 active | AID 1259374; in the data active means inhibition above about 50%
MITF confirm: confirmation of human MITF inhibitors. shares compounds with MITF primary. AlphaScreen MITF homodimerization, biotin/His-MITF beads. inhibition, % at 2.6 µM. 16% of 4,700 active. AID 1259372;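 active means inhibition above a cutoff derived from the DMSO control wells, cut at about 28% in these data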;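 further: inhibitors lower the bead chemiluminescence by keeping MITF from dimerizing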
AlphaScreen DR: optically interferes with AlphaScreen signal in dose response; IC50, µM; shares compounds with MITF primary; 6% of 480 active; AID 1259373; AlphaScreen optical interference counterscreen, cell-free; call rule not given here
AS interf ctr: AlphaScreen optical interference, counter-screen | shares compounds with MITF primary | LysRS AlphaScreen counterscreen, signal interference, triplicate | inhibition, % at 2.6 µM | 7.6% of 4,700 active | AID 1259376;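 active means inhibition above a cutoff derived from the DMSO control wells, cut at about 30% in these data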
Hits are given with their value; n = inactive.

SMILES	GPR151 ag	FBW7 activator	TEAD-YAP block	MITF primary	others
O=C(CC(c1ccccc1)c1cc(Br)ccc1O)NCc1cccnc1 (configuration not stated)	n	n	n	n
O=C(O)CCC(NS(=O)(=O)c1cccc2nsnc12)C(=O)O (configuration not stated)	n	n	n	n
Fc1cc(F)c(F)c(SCCc2ccncc2)c1F	n	n	n	90.2	MITF confirm=n;AS interf ctr=n
CCCS(=O)(=O)N1CCN(CC(=O)c2cccs2)CC1	n	n	n	66.6	MITF confirm=n;AS interf ctr=n
Cc1ccc(N2C(=O)N(CC(=O)Nc3ccccc3C(F)(F)F)C(=O)C2C)cc1 (configuration not stated)	n	n	n	n
CC1=NN(C(=S)c2ccccc2)C(C)(O)C12CC2 (configuration not stated)	n	n	33	n
Cc1sc2nc(CN(C)C3CCCCC3)[nH]c(=O)c2c1C	n	n	n	n
O=C1CC(N2CCN(CC3CCCO3)CC2)C(=O)N1Cc1ccccc1 (configuration not stated)	n	n	n	75.0	MITF confirm=n;AS interf ctr=n
Cc1ccc(S(=O)(=O)NC(=O)c2cccc(Br)c2)cc1	n	n	n	n
CCCN1CCC(N2CCN(c3ccc([N+](=O)[O-])cc3)CC2)CC1	n	n	n	55	MITF confirm=n;AS interf ctr=n
O=C(CNCCN1CCOCC1)Nc1ccc(N2CCCC2)cc1	n	n	n	73.2	MITF confirm=28.7;AS interf ctr=59.6
COc1ccc(CNC(=O)c2cnn3c2NC(c2ccc4c(c2)OCO4)CC3C(F)(F)F)cc1 (configuration not stated)	n	n	n	68	MITF confirm=n;AS interf ctr=n
Cc1ccnc(NC(=O)C2CCCC2)c1	n	n	n	n
COc1cccc(CN2CCN(c3ncccn3)CC2)c1	n	n	n	n
O=C(Nc1ccc(C(F)(F)F)cc1)NC1(C(=O)NCc2ccncc2)CCCCC1	n	n	n	n
c1ccc(CN2CCN(Cc3cccc4ccccc34)CC2)nc1	n	n	n	64	MITF confirm=n;AS interf ctr=n
O=C(NCc1nnc(SCc2ccccc2Cl)o1)c1ccccc1	n	n	n	n
Cc1ccc(-c2nc3ccccc3s2)cc1[N+](=O)[O-]	n	n	n	n
O=S(=O)(c1ccc2c(c1)N=Cc1c(nc3sccn13)O2)N1CCOCC1	n	n	n	n
COc1cc(CNC2CCC(C)CC2)cc(OC)c1OC (configuration not stated)	n	n	n	n
O=C(NCc1ccccc1)N1CCN2C(=O)[C@@H]3CCCN3C(=O)[C@H]2C1	n	n	n	77.5	MITF confirm=74.3;AlphaScreen DR=n;AS interf ctr=n
c1cncc(CNc2nc(Nc3ccc(N4CCOCC4)cc3)c3ncn(C4CCCCC4)c3n2)c1	n	n	n	51	MITF confirm=84;AS interf ctr=n
O=c1[nH]c2ccc(S(=O)(=O)Nc3ccccc3)cc2o1	n	n	n	n
COc1ccc2nc(NC(=O)c3cc(Br)ccc3Cl)sc2c1	n	n	n	n
Cn1c(SCc2ccccc2)nnc1C1CCCN(Cc2ccccn2)C1 (configuration not stated)	n	n	n	61	MITF confirm=36;AS interf ctr=93
SMILES	GPR151 ag	FBW7 activator	TEAD-YAP block	MITF primary	others
COc1cc(CN2CCN(Cc3ccc(OC)cc3OC)CC2)cc(OC)c1	n	n	n	70	MITF confirm=n;AS interf ctr=n
Brc1c(OCCN2CCNCC2)ccc2ccccc12	n	n	n	64	MITF confirm=33;AlphaScreen DR=n;AS interf ctr=n
O=C(C1CCNCC1)N1CCc2ccccc2C1	n	n	n	60	MITF confirm=n;AS interf ctr=n
COc1ccc(-n2nc(C(=O)NCC(=O)Nc3ccccc3OC)c3ccccc3c2=O)cc1Cl	n	n	n	n
COc1ccc(CN2CCN(Cc3ccco3)CC2)c(OC)c1OC	n	n	n	54.9	MITF confirm=n;AS interf ctr=n
Cc1cc(Cl)c(OCCOCCN2CCNCC2)c(Cl)c1	n	n	n	90	MITF confirm=n;AS interf ctr=n
CC1(C)CCCC2=C1CC(C(=O)O)C(C(=O)N1CCCCC1)C2 (configuration not stated)	n	n	n	84.7	MITF confirm=n;AS interf ctr=n
COc1ccc(N2CCn3c(SCc4cccc(Cl)c4)nnc32)cc1	n	n	n	n
COc1ccc2cc3cc(C(=O)NCCCN4CCCCCC4)oc3nc2c1	n	n	n	n
